Results taken from PubChem BioAssay (NCATS).
A number with no mark means an inactive call. The rule behind the calls is not given here.

Tested on: HIV-1 nucleocapsid protein NCp7 (binding to TG oligonucleotide)
Assay: HIV Nucleocapsid (AID 346);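 note: potency is for inhibitors that block NC binding and lower polarization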
Settings: HIV-1 NC / fluorescein-TGTGTGTG probe, fluorescence polarization
How it was run: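 HIV-1 NC (100 nM) binding to fluorescein-labelled ssDNA TG4xF (10 nM) in Hepes pH 7.5, 250mM NaCl, 1uM ZnCl2, TCEP and 2-mercaptoethanol; compounds pin-transferred, 1 hr room temperature, fluorescence polarization read on CCD imager.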
Potency is the fitted concentration of half-maximal effect.

SMILES	Potency
Cc1noc(C)c1-c1nccc(-n2ccnc2)n1	> 20 µM
COc1ccc(NC(=O)N2CC[C@@]3(CCCN(C(=O)c4cccc(F)c4)C3)C2)cc1	> 20 µM
COc1ccc(NC(=O)N2CC[C@@]3(CCCN(C(C)=O)C3)C2)cc1	> 20 µM
COc1ccccc1CNc1cc(-c2ccccc2OC)ncn1	> 20 µM
CC(=O)NCCNc1ncncc1-c1ccc(N(C)C)cc1	> 20 µM
O=C(c1cccc(F)c1)N1CCC2(CC1)CN(c1ncccn1)C2	> 20 µM
COc1ccccc1CNc1ncncc1-c1ccoc1	> 20 µM
O=C(c1ccco1)N1CCC2(CC1)CCN(c1ccncc1)CC2	> 20 µM
COc1cccc(-c2ccc3ncnc(NCc4ccccc4)c3c2)c1	> 20 µM
O=C(c1cnccn1)N1CCC[C@@]2(CCN(Cc3ccccc3)C2)C1	> 20 µM
O=S(=O)(c1ccccc1)N1CCC2(CC1)CN(c1ccccc1)C2	> 20 µM
Fc1ccc(Nc2ccnc(-c3ccoc3)n2)cc1	> 20 µM
CCNc1ncc2nc(CCc3ccccc3)c(=O)n(C)c2n1	> 20 µM
COc1cccc(-c2ccc3ncnc(NCCNC(C)=O)c3c2)c1	> 20 µM
COc1ccccc1CN1CC[C@@]2(CCCN(S(C)(=O)=O)C2)C1	> 20 µM
CN(C)c1ncc2nc(-c3ccc(Cl)cc3)c(=O)n(-c3ccccc3)c2n1	> 4 µM
